# Data from PubChem BioAssay (NCATS).
# Values joined by “and” are separate entries in the source; they are usually repeats but may differ in a detail not shown here. Equal values may be shown once. A number with no mark means an inactive call. Inconclusive results are not listed. Active and inactive are the calls of the source. Unless noted, the call rests on the fitted dose curve; in most records, active means well fitted curve in either direction with a large enough effect (not every such curve was filed as active); inconclusive means small, poorly fitted or top-dose-only effect, or another doubt; inactive means flat fitted curve, though single readings scatter.
# How the values were obtained:
# [1] = AP1 Signaling Pathway (AID 357); conditions: ME-180 AP-1-bla reporter, EGF-induced, beta-lactamase ratio, 5 h; further: on the % scale 0 is the no-effect control and ±100 the full control effect
# How it was run: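 Modulation of EGF-driven AP-1 transcription was assessed with a beta-lactamase reporter in ME-180 cells. Compound and EC50 EGF were co-incubated 5 hours at 37 °C before 2.5-hour CCF4 loading at room temperature and dual-emission reading.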
# [2] = Stat Signaling Pathway (AID 446); conditions: ME-180 SIE beta-lactamase reporter, IL-6 stimulated, 5 h; series mostly up to 17.2 µM;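 further: ME-180 cervical cancer cells given 40 pM IL-6 alongside compound; SIE-controlled beta-lactamase reporter measured as 460/530 nm FRET emission ratio; on the % scale 0 is the no-effect control and ±100 the full control effect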
# How it was run: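 Screening format detects activators and inhibitors alike: ME-180 SIE-bla cells stimulated at 40 pM IL-6 for 5 hrs with compound, then dual-emission beta-lactamase read at 405 nm excitation.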
# [3] = target: Glucocorticoid receptor (Homo sapiens) (UniProt P04150); assay: GR-GFP Redistribution (AID 450;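 active means compounds whose dose series gives a full or clear partial fitted curve of increased nuclear translocation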; further: potency means the concentration at half of the fitted maximal effect); conditions: U2OS GR-GFP nuclear translocation, laser cytometry, 2 h
# [4] = target: Glucocorticoid receptor (Homo sapiens) (UniProt P04150); assay: GR-EFC Redistribution (AID 451; calls by dose curve; further: potency means the concentration at half of the fitted maximal effect); conditions: CHO-K1 GR-EFC translocation, beta-gal luminescence, 2 h
# How it was run: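 CHO-K1 cells expressing nuclear EA and GR-ED fragments of b-gal; compounds titrated up to 46 uM final, 2 h at 37 C. GR nuclear translocation read as complemented b-gal luminescence after 1 h RT detection.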
# [5] = target: Mitogen-activated protein kinase 10 (Mus musculus) (UniProt Q61831); assay: JNK3 AlphaScreen Assay (AID 530); conditions: JNK3 lysate, c-Jun phosphorylation; series mostly up to 57.1 µM;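 further: kinase came from lysate of stimulated human HepG2 cells; signal reports phosphorylation of biotinylated GST-cJun 1-79 at Ser73 with 10 µM ATP; on the % scale 0 is the no-effect control and ±100 the full control effect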
# How it was run: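 Pre-activated (IL-1β/TNFα) JNK3 in HepG2 lysates phosphorylates biotin-GST-cJun(1-79), 10 uM ATP; anti-phospho-cJun(Ser73) AlphaScreen read at room temperature, pH 7.6 Tris buffer. Compounds pre-incubated 15 min as titrations.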
# [6] = target: Cytochrome P450 1A2 (Homo sapiens) (UniProt P05177); assay: p450-cyp1a2 (AID 410; calls by dose curve; further: potency means the concentration at half of the fitted maximal effect;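 on activity change, negative = inhibition: -100% = full effect of reference inhibitor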); conditions: recombinant CYP1A2, luciferin-ME demethylation, luminescence; series mostly up to 57 µM
# How it was run: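 Luminescent readout of luciferin formed from Luciferin-ME by human CYP1A2; data normalized against complete inhibition by 57 uM furafylline. Enzyme 20nM, substrate 100uM at Km, 100mM KPO4 buffer, 60 min reaction at room temperature.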
# [7] = NFAT Signaling Pathway (AID 444); conditions: Jurkat NFAT-bla M1, carbachol, beta-lactamase ratio, 5 h;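 further: carbachol stimulus at about its EC50 of 1 µM final; on the % scale 0 is the no-effect control and ±100 the full control effect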
# How it was run: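 Jurkat cells with NFAT-driven β-lactamase reporter and co-expressed M1 receptor, stimulated with carbachol (final 1 uM, ~EC50), compound titration, 5 h at 37 °C. CCF4 loaded 1 h at RT; 460/530 nm ratio gave %activity and AC50.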
# [8] = Cell Viability - BJ (AID 421; calls by dose curve;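 further: potency means the concentration at half of the fitted maximal effect; cells exposed to compound for 40 hours at 37 °C before readout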); conditions: BJ fibroblast viability, qHTS
# How it was run: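 Cytotoxicity in human BJ foreskin fibroblasts is scored as loss of cellular ATP after a 40-hour exposure, measured by luciferase luminescence. Controls are DMSO and 100 uM tamoxifen.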
# [9] = Cell Viability - Jurkat (AID 426;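 active means dose-dependent loss of cell ATP signal giving a full or clear fitted curve, ranked by lower potency value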; further: potency means the concentration at half of the fitted maximal effect); conditions: qHTS
# How it was run: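 qHTS, 1536-well; Jurkat E6-1, 5000 cells/well, complete medium; cpd 40 hr, 37 °C; CellTiter-Glo 20 min RT; luminescence. AC50 by Hill fit.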
# [10] = Cell Viability - Hek293 (AID 427;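 active means compounds whose dose-response curve shows a full or clear partial loss of cell viability, called from curve shape rather than a numeric limit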;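 further: potency means the concentration at half of the fitted maximal effect; cells exposed to compound for 40 hours at 37 °C before reading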); conditions: qHTS
# How it was run: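 qHTS, human embryonic kidney (adenovirus-transformed) cells; 40 hr cpd, 37 °C; CellTiter-Glo ATP luminescence. Norm: DMSO = 0, 100 uM tamoxifen = 100% inhibition. Hill-fit AC50.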
# [11] = Cell Viability - HepG2 (AID 433; calls by dose curve;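 further: potency means the concentration at half of the fitted maximal effect; potency for ATP loss meaning cytotoxicity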); conditions: qHTS
# How it was run: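 In this qHTS format, a 40 h, 37 °C compound incubation of HepG2 cells in complete medium precedes a 20 min CellTiter-Glo step at room temperature. Tamoxifen and doxorubicin serve as positive controls; Hill-equation fits yield AC50.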
# [12] = Cell Viability - MRC5 (AID 434; calls by dose curve;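 further: potency means the concentration at half of the fitted maximal effect; potency reflects cytotoxicity seen as loss of intracellular ATP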); conditions: MRC5 lung fibroblast viability, qHTS
# How it was run: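 MRC5 normal human lung fibroblasts, 1500 cells/well, exposed to compound for 40 hr at 37 C. Cellular ATP was read by CellTiter-Glo luminescence; data normalized to DMSO and 100 uM tamoxifen, with AC50 from Hill fits.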
# [13] = Cell Viability - SK-N-SH (AID 435; calls by dose curve;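 further: potency means the concentration at half of the fitted maximal effect; compound exposure lasted 40 h at 37 °C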); conditions: SK-N-SH neuroblastoma cell viability qHTS
# How it was run: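 Human neuroblastoma line, 40 h exposure at 37 °C, ATP quantified via luciferase luminescence; DMSO and 100 uM tamoxifen define 0 and 100% inhibition for AC50 fitting.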
# [14] = Cell Viability - N2a (AID 540; active means well fitted curve in the direction sought with a large enough effect; an effect the other way counts as inactive or inconclusive;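 further: plate controls were DMSO alone for no effect and tamoxifen control for full effect; nearly all actives have a fitted effect of over 45% in size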); conditions: N2a mouse neuroblastoma cell viability; series mostly up to 92.2 µM
# How it was run: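 Luminescent ATP signal (CellTiter-Glo, 20 min at room temperature) served as the viability read-out after N2a cells were treated with compounds for 40 hours at 37 °C. Concentration-response data were fitted to the Hill equation for AC50.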
# [15] = Cell Viability - NIH 3T3 (AID 541; active means well fitted curve in the direction sought with a large enough effect; an effect the other way counts as inactive or inconclusive;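 further: plate controls were DMSO alone for no effect and tamoxifen positive control for full effect; nearly all actives have a fitted effect of over 25% in size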); conditions: NIH 3T3 cell viability, qHTS; activity change, negative = cytotoxicity: at 92.2 µM (top of the series)
# How it was run: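 Luminescent ATP signal (CellTiter-Glo) served as the viability read-out after NIH 3T3 cells were exposed to compounds over a concentration range for 40 hr at 37 °C. Hill-equation modelling of concentration-response data gave AC50.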
# [16] = Cell Viability - HUV-EC-C (AID 542; active means well fitted curve in the direction sought with a large enough effect; an effect the other way counts as inactive or inconclusive; further: on the % scale 0 is the no-effect control and ±100 the full control effect; nearly all actives have a fitted effect of over 35% in size); conditions: HUV-EC-C endothelial cell viability, qHTS; series mostly up to 92.2 µM
# How it was run: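 qHTS cytotoxicity: HUV-EC-C, 1000 cells/well, 5 hr settle, compound 40 hr 37 °C, CellTiter-Glo, luminescence. AC50 via Hill equation.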
# [17] = Cell Viability - H-4-II-E (AID 543; active means well fitted curve in the direction sought with a large enough effect; an effect the other way counts as inactive or inconclusive; further: on the % scale 0 is the no-effect control and ±100 the full control effect; nearly all actives have a fitted effect of over 35% in size); conditions: H-4-II-E rat hepatoma viability; series mostly up to 92.2 µM
# How it was run: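 Luminescent ATP signal (CellTiter-Glo) served as the viability read-out, with cytotoxicity seen as a concentration-dependent ATP drop. Cells were treated for 40 hours in complete medium. AC50 values derive from Hill-equation modelling.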
# [18] = Cell Viability - SH-SY5Y (AID 544; active means well fitted curve in the direction sought with a large enough effect; an effect the other way counts as inactive or inconclusive;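 further: 0% = DMSO alone and -100% = 100 µM tamoxifen; nearly all actives have a fitted effect of over 55% in size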); conditions: SH-SY5Y neuroblastoma cell viability; series mostly up to 92.2 µM
# How it was run: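 Luminescent ATP read-out (CellTiter-Glo) measures loss of viable SH-SY5Y neuroblastoma cells after 40 hr compound exposure at 37 °C. AC50 values derive from standard Hill modelling of qHTS concentration-response data.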
# [19] = Cell Viability - Renal Proximal Tubule (AID 545; active means well fitted curve in the direction sought with a large enough effect; an effect the other way counts as inactive or inconclusive;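 further: 0% = DMSO only and -100% = 100 µM tamoxifen; nearly all actives have a fitted effect of over 40% in size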); conditions: renal proximal tubule cells viability, primary cells of rat origin; activity change, negative = cytotoxicity: at 91.7 µM (top of the series)
# How it was run: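 In this qHTS format, normal rat kidney-derived proximal tubule cells in complete culture medium receive compound titrations, then sit 40 hours at 37 °C before luciferase-based ATP quantitation; potency is reported as AC50 from concentration-response curves.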
# Chain of Cytochrome P450 1A2 (Homo sapiens) (P05177 whole entry, looked up): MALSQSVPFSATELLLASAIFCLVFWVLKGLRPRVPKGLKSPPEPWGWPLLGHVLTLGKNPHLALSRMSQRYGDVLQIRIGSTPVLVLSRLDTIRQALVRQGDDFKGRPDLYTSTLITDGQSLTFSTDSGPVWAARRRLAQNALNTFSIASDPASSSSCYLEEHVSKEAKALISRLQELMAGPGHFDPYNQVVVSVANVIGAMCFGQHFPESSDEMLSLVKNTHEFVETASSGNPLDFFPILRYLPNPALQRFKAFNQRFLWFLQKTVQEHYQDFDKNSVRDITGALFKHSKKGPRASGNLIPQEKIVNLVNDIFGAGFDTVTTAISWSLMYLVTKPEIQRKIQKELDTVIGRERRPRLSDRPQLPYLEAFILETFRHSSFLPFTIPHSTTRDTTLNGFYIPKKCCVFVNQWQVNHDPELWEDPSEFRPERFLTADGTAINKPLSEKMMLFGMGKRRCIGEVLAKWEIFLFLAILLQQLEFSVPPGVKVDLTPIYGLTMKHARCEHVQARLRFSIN
# Chain of Glucocorticoid receptor (Homo sapiens) (P04150 whole entry, looked up, the tested form may be a part): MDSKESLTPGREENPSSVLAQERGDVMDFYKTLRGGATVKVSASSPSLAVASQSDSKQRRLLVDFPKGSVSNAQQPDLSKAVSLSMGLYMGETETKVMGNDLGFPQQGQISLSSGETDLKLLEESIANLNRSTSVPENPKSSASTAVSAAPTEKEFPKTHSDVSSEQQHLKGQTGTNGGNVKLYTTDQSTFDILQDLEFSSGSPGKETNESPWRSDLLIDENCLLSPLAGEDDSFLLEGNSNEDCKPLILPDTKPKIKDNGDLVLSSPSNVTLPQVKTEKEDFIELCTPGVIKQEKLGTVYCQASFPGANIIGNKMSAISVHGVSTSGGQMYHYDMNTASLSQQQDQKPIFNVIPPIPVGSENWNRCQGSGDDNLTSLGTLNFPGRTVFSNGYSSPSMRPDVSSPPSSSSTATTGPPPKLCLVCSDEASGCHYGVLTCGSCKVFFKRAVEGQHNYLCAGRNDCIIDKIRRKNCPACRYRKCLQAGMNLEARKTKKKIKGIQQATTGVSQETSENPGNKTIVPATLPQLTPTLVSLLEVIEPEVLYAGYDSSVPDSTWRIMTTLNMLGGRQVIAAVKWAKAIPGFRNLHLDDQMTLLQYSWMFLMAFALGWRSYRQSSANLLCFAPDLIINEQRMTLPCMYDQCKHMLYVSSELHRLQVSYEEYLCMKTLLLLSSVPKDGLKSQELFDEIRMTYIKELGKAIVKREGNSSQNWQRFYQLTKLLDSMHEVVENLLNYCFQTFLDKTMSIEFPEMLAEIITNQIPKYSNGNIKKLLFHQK
compound,measurement,setting,value
CN/C(=C\[N+](=O)[O-])NCCSCc1ccc(CN(C)C)o1,"activity change, negative = inhibition",[1]; at 17.2 µM (top of the series),-3.39%
same,"activity change, negative = inhibition",[1]; at 38 µM (top of the series),-6.59%
same,outcome,[2],inactive
same,Potency,[3],> 46 µM and > 20.6 µM
same,Potency,[4],> 46 µM and > 20.6 µM
same,Potency,[5],inactive
c1cc(CN2CCCCC2)cc(OCCCNc2nc3ccccc3s2)c1,"activity change, negative = inhibition",[1]; at 38 µM (top of the series),6.03%
same,Potency,[6],15.8 µM (active) and 31.6 µM (active)
same,outcome,[2],inactive
same,Potency,[3],> 46 µM
same,Potency,[4],> 46 µM
same,Potency,[5],inactive
O=C(CCCN1CCC(O)(c2cccc(C(F)(F)F)c2)CC1)c1ccc(F)cc1,"activity change, negative = inhibition",[1]; at 38 µM (top of the series),14.4%
same,Potency,[6],inactive
same,"activity change, negative = inhibition",[7]; at 38 µM (top of the series),-2.13%
same,outcome,[2],inactive
same,Potency,[3],> 46 µM
same,Potency,[4],> 46 µM
same,Potency,[5],inactive
CO[C@@]1(NC(=O)CSCC#N)C(=O)N2C(C(=O)O)=C(CSc3nnnn3C)CS[C@@H]21,"activity change, negative = inhibition",[1]; at 17.2 µM (top of the series),6.1%
same,"activity change, negative = inhibition",[7]; at 17.2 µM (top of the series),-23.9%
same,outcome,[2],inactive
same,Potency,[3],> 20.6 µM
CC(C)(Oc1ccc(CCNC(=O)c2ccc(Cl)cc2)cc1)C(=O)O,"activity change, negative = inhibition",[1]; at 17.2 µM (top of the series),3.65% and 3.52%
same,Potency,[6],inactive
same,"activity change, negative = inhibition",[7]; at 17.2 µM (top of the series),-9.97% and 7.1%
same,outcome,[2],inactive
same,Potency,[3],> 20.6 µM
same,Potency,[4],> 20.6 µM
same,Potency,[5],inactive
COc1cc2c(cc1OC)-c1cc(=Nc3c(C)cc(C)cc3C)n(C)c(=O)n1CC2,"activity change, negative = inhibition",[1]; at 38 µM (top of the series),-25.7%
same,Potency,[6],inactive
same,"activity change, negative = inhibition",[7]; at 38 µM (top of the series),-16.6%
same,Potency,[3],> 46 µM
same,Potency,[4],> 46 µM
same,Potency,[5],inactive
O=C1CC2(CCCC2)CC(=O)N1CCCCN1CCN(c2ncccn2)CC1,"activity change, negative = inhibition",[1]; at 17.2 µM (top of the series),-0.287%
same,"activity change, negative = inhibition",[1]; at 38 µM (top of the series),-2.42%
same,outcome,[2],inactive
same,Potency,[5],inactive
CN=C(NC#N)NCCSCc1nc[nH]c1C,"activity change, negative = inhibition",[1]; at 38 µM (top of the series),-4.97%
same,Potency,[6],inactive
same,Potency,[8],> 92 µM
same,Potency,[9],> 92 µM
same,Potency,[10],> 92 µM
same,Potency,[11],> 92 µM
same,Potency,[12],> 92 µM
same,Potency,[13],> 92 µM
same,"activity change, negative = inhibition",[7]; at 38 µM (top of the series),6.95%
same,outcome,[2],inactive
same,Potency,[5],inactive
same,outcome,[14],inactive
same,"activity change, negative = cytotoxicity",[15],-4.92%
same,Potency,[16],inactive
same,Potency,[17],inactive
same,Potency,[18],inactive
same,"activity change, negative = cytotoxicity",[19],-10.6%
COCCOC(=O)C1=C(C)NC(C)=C(C(=O)OC(C)C)C1c1cccc([N+](=O)[O-])c1 (configuration not stated),"activity change, negative = inhibition",[1]; at 17.2 µM (top of the series),-20.8%
same,"activity change, negative = inhibition",[7]; at 17.2 µM (top of the series),-7.25%
same,outcome,[2],inactive
same,Potency,[3],> 20.6 µM
O=C(O)CN(CCOCCOCCN(CC(=O)O)CC(=O)O)CC(=O)O,"activity change, negative = inhibition",[1]; at 38 µM (top of the series),4.77%
same,Potency,[6],inactive
same,"activity change, negative = inhibition",[7]; at 38 µM (top of the series),0.822%
same,outcome,[2],inactive
same,Potency,[3],> 46 µM
same,Potency,[4],> 46 µM
same,Potency,[5],inactive
COc1ccc([C@@H]2Sc3ccccc3N(CCN(C)C)C(=O)[C@@H]2OC(C)=O)cc1,"activity change, negative = inhibition",[1]; at 17.2 µM (top of the series),23.2%
same,Potency,[6],inactive
same,Potency,[3],> 46 µM and > 20.6 µM
same,Potency,[4],> 46 µM
CCCN(CCC)C(=O)C(CCC(=O)O)NC(=O)c1ccccc1 (configuration not stated),"activity change, negative = inhibition",[1]; at 17.2 µM (top of the series),1.43%
same,"activity change, negative = inhibition",[7]; at 17.2 µM (top of the series),-1.88%
same,outcome,[2],inactive
same,Potency,[3],> 20.6 µM
NCCCNCCSP(=O)(O)O,"activity change, negative = inhibition",[1]; at 38 µM (top of the series),11.2%
same,Potency,[6],inactive
same,outcome,[2],inactive
same,Potency,[3],> 46 µM
same,Potency,[4],> 46 µM
same,Potency,[5],inactive
FC(F)(F)c1ccccc1-n1ccnc1,"activity change, negative = inhibition",[1]; at 38 µM (top of the series),7.15%
same,Potency,[6],2.51 µM (active) and 251 nM (active)
same,"activity change, negative = inhibition",[7]; at 38 µM (top of the series),-3.5%
same,outcome,[2],inactive
same,Potency,[3],> 46 µM
same,Potency,[4],> 46 µM
same,Potency,[5],inactive
C[N+](C)(C)CCOC(N)=O,"activity change, negative = inhibition",[1]; at 38 µM (top of the series),21.2%
same,Potency,[6],inactive
same,outcome,[2],inactive
same,Potency,[5],inactive
COc1cc(C(=O)OCCCN2CCCN(CCCOC(=O)c3cc(OC)c(OC)c(OC)c3)CC2)cc(OC)c1OC,"activity change, negative = inhibition",[1]; at 17.2 µM (top of the series),24.5%
same,"activity change, negative = inhibition",[1]; at 38 µM (top of the series),15.7%
same,outcome,[2],inactive
same,Potency,[3],> 46 µM and > 20.6 µM
same,Potency,[4],> 46 µM and > 20.6 µM
same,Potency,[5],inactive
CCN1CCc2nc(N)oc2CC1,"activity change, negative = inhibition",[1]; at 38 µM (top of the series),9.25%
same,Potency,[6],inactive
same,"activity change, negative = inhibition",[7]; at 38 µM (top of the series),-7.89%
same,outcome,[2],inactive
same,Potency,[3],> 46 µM
same,Potency,[4],> 46 µM
CCCCNc1ccc(C(=O)OCCN(C)C)cc1,"activity change, negative = inhibition",[1]; at 17.2 µM (top of the series),-19.5%
same,"activity change, negative = inhibition",[1]; at 38 µM (top of the series),22.1%
same,"activity change, negative = inhibition",[7]; at 17.2 µM (top of the series),-27.7%
same,outcome,[2],inactive
same,Potency,[3],> 46 µM and > 20.6 µM
same,Potency,[4],> 46 µM and > 20.6 µM
same,Potency,[5],inactive
